Measured values: PubChem BioAssay (NCI)
The panel holds about 83,000 compounds, 20% with a hit somewhere; the sample as a whole holds those more often.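 Negative percent growth values reflect cell death: -40 means 40% of the cells present at the start died, and -100 means all died.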 Values without a mark were called inactive. The source made the active and inactive calls. The calls were made as follows: active = growth percent below 10; inactive = the rest.

Legend:
Assay in all cases: NCI-60 one-dose screen, 48 h (100 = growth as untreated, 0 = no growth, -100 = all killed)
Conditions in all cases: 10 µM unless noted
SK-MEL-2 melanoma = tested on: SK-MEL-2 melanoma
SN12C renal = tested on: SN12C renal
UO-31 renal = tested on: UO-31 renal
TK-10 renal = tested on: TK-10 renal
ACHN renal = tested on: ACHN renal
CAKI-1 renal = tested on: CAKI-1 renal
MOLT-4 leukemia = tested on: MOLT-4 leukemia
SR leukemia = tested on: SR leukemia
RPMI-8226 leukemia = tested on: RPMI-8226 leukemia
OVCAR-8 ovarian = tested on: OVCAR-8 ovarian
OVCAR-5 ovarian = tested on: OVCAR-5 ovarian
OVCAR-4 ovarian = tested on: OVCAR-4 ovarian
SK-OV-3 ovarian = tested on: SK-OV-3 ovarian
IGROV1 ovarian = tested on: IGROV1 ovarian
OVCAR-3 ovarian = tested on: OVCAR-3 ovarian
HS 578T breast = tested on: HS 578T breast
NCI/ADR-RES ovarian = tested on: NCI/ADR-RES ovarian
A498 renal = tested on: A498 renal
CCRF-CEM leukemia = tested on: CCRF-CEM leukemia

Structure (SMILES) | growth (SK-MEL-2 melanoma) [%] | growth (SN12C renal) | growth (UO-31 renal) [%] | growth (TK-10 renal) | growth (ACHN renal) [%] | growth (CAKI-1 renal) [%] | growth (MOLT-4 leukemia) | growth (SR leukemia) | growth (RPMI-8226 leukemia) | growth (OVCAR-8 ovarian) | growth (OVCAR-5 ovarian) | growth (OVCAR-4 ovarian) | growth (SK-OV-3 ovarian) | growth (IGROV1 ovarian) | growth (OVCAR-3 ovarian) | growth (HS 578T breast) [%] | growth (NCI/ADR-RES ovarian) [%] | growth (A498 renal) | growth (CCRF-CEM leukemia)
Nc1cc2nc3ccccc3sc-2cc1=O | 89.4 | 60.7% | 42.8 | 137% | 65.5 | 56.3 | 61.4% | 2.91% (active) | 45.2% | 64.4% | 94.2% | 73.3% | 90.8% | 54.7% | 65.2% | 85.1 | 81.1 |  | 
Cc1cc(Nc2nc(N3CCN(C)CC3)nc3ccccc23)n[nH]1 | 43.5 | 68.1% | 54.9 | 54.8% | 41.3 | 13.4 | 69.9% | 20.7% | 87.2% | 99.6% | 86.7% | 54.5% | 25.5% | 35.6% | 75.8% | 50.8 | 122 | 16.9% | 
Nc1ccc(N2CCOCC2)cc1 | 91.8 | 94% | 73.5 | 91.8% | 86.8 |  | 118% | 110% | 112% | 105% | 91.7% | 92.8% | 104% | 105% | 99.7% | 125 | 85.6 | 103% | 124%
Cc1cc(Nc2nc(N3CCNCC3)nc3ccccc23)n[nH]1 | 53.6 | 76.1% | 64.3 | 60.5% | 41.5 | 20.1 | 101% | 92.6% | 117% | 115% | 89.6% | 96.2% | 27% | 85.1% | 100% | 65.2 | 107 |  | 108%
Nc1c(C(=O)Nc2ccccc2Cl)sc2nc3c(cc12)CCCCCC3 | 46.2 |  |  | 24.2% | 10.1 | 57.7 | 39.8% | 13.2% |  | 48.8% | 60.9% |  | 43.9% | 25.9% | 21.5% |  | 35 | 50.1% | 25.5%
CCOC(=O)CC(C)=N | 111 | 103% | 98.5 |  | 109 | 111 | 106% | 120% | 113% | 108% | 107% | 100% | 111% | 132% | 112% | 107 | 112 |  | 118%
NC(CC(=O)O)C(=O)OCc1ccccc1 (configuration not stated) | 94.8 | 105% | 71.8 | 122% |  | 79.9 | 103% | 107% | 98.7% | 101% | 101% | 89.6% | 82.9% | 105% | 110% | 101 | 101 | 85.4% | 108%
N#CC1=C(N)Oc2c(ccc3ccccc23)C1c1cccs1 (configuration not stated) | 52.5 | 26.5% | 46.5 | 77.6% | 35.2 | 48.9 | 1.98% (active) | -11.2% (active) | -17.3% (active) | 17.2% | 34.9% | 12.6% | 5.5% (active) | 60.3% | -38.8% (active) | 22.3 | 14.5 | -5.58% (active) | 
COc1ccc2nc3cc(Cl)ccc3c(N3CCN(c4ccnc(N5CCN(C)CC5)n4)CC3)c2c1 |  | 36.9% | 51.2 | 8.16% (active) | 36.9 | 49.7 | -24% (active) | -26.9% (active) | 11.2% | 41.2% | 81.4% | 46.2% | 87.2% | 72.9% | -39.4% (active) | 106 | 84.9 | 68.1% | -27.9% (active)
COc1ccc2nc3cc(Cl)ccc3c(N3CCN(c4nccc(NCc5ccccc5)n4)CC3)c2c1 |  | 76% | 45.9 | 62.6% | 68.5 | 62.2 | 5.21% (active) | 20.9% | 63.2% | 71.4% | 106% | 67.3% | 98.1% | 92% | 63.3% | 83.3 | 78.5 | 28.8% | 0.798% (active)
O=C1Nc2ccccc2C12CC(c1ccccc1)=NN2 (configuration not stated) |  | 68.6% | 57.6 |  | 59.3 | 22.8 | 38.7% | -7.86% (active) | 47.3% | 70.5% | 83.8% | 77.2% | 59.4% | 43% | 39.6% | 87.9 | 41.5 | 63.7% | 49.2%
COc1ccc2nc3cc(Cl)ccc3c(N3CCN(c4nccc(Nc5ccc(Cl)cc5)n4)CC3)c2c1 |  | 74% |  | 55.8% | 58.2 | 46.4 | 3.98% (active) | 30.4% | 43.9% | 80.7% | 90.6% | 60.7% | 88.4% | 83.1% | 49.5% | 84.3 | 80.7 |  | 5.59% (active)
CC/C(=C(\c1ccc(O)cc1)c1ccc(OCCN(C)CCN(C)C(=O)CCCCC(=O)c2c(C)[nH]c(/C=C3\N=C(c4ccc[nH]4)C=C3OC)c2C)cc1)c1ccccc1 |  | 82.9% | 55.8 | 119% | 92.5 | 78.5 | 56% | 9.77% (active) | 63.1% | 85.4% | 108% | 77.7% | 123% | 89.5% | 89.4% | 97.8 | 97.4 | 66.5% | 
CCN(CC)CCC(=O)Nc1ccc(Cn2nnc3c2C(=O)c2nnn(Cc4ccc(NC(=O)CCN(CC)CC)cc4)c2C3=O)cc1 |  | -50.1% (active) | 99.9 | 122% | 87.6 | 85.9 | -28.9% (active) | -18.9% (active) | -16.6% (active) | -35.6% (active) | -19.1% (active) | -72.7% (active) | -8.54% (active) | -55.6% (active) | -16.2% (active) |  | 99.3 | 14.6% | -13% (active)
COc1ccc(/C=c2/c(=O)[nH]c3nc4sc(C)c(C)c4c(=O)n23)cc1 |  | 84% | 73 | 101% | 91.5 | 74.2 | 62.3% | 53.9% | 82.9% | 77.8% | 105% | 81.8% | 102% | 97.8% | 101% | 99.6 | 79.3 | 101% | 66.9%
COc1ccc(C(=O)c2sc3nc4c(c(C(F)(F)F)c3c2N)CN(C(C)=O)CC4)cc1OC |  | 93.7% | 46.3 |  | 79.1 | 80 | 79.2% | 79.4% | 57.1% | 80.9% | 89.3% | 85.8% | 87.2% | 98.2% | 95.9% | 81.6 | 84.7 | 58.1% | 82.6%
O=C(CN1CCOCC1)Nc1ccc(Cn2nnc3c2C(=O)c2nnn(Cc4ccc(NC(=O)CN5CCOCC5)cc4)c2C3=O)cc1 |  | -32.1% (active) | 85.3 | 79.7% | 58.7 | 72.9 | -41.8% (active) | -21.3% (active) | -18.9% (active) | -58.3% (active) | -21.9% (active) | -93.4% (active) | 0.088% (active) | -41.4% (active) | -19% (active) | 11.6 | 103 | -39.8% (active) | -21.4% (active)
Cc1cc(OCc2ccc(C(F)(F)F)cc2)c2c(c1)C(=O)C=C(NCCN1CCCC1)C2=O |  | 79.4% | 53.8 | 82.7% | 72.5 | 53.1 | 16.4% | -11.6% (active) | 29.9% | 72.3% | 87.9% | 68% | 103% | 74.8% | 83.9% | 85 | 81.1 | 67.8% | 13%
